Compounds with a hit are over-represented: about 21% of the library has one in this group of screens.
HCV inhibitor – blocks hepatitis C virus | Huh7.5.1 HCVcc-Cre infection, luciferase reporter, 44 h | Potency, µM (top dose mostly 41.8 µM), for inactives: at the highest dose activity change, negative = inhibition, usual class: inhibitors | 340,000 compounds, 3.4% hits | AID 651820; note: potency is the fitted concentration of half-maximal effect; % is set by controls: 0 for no effect and ±100 for the full control effect
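Seed cells (1,000/well) for 4 h; treat with compound and infect with HCVcc-Cre, moi about 0.5. Incubate 44 h, then detect luciferase activity.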
Shiga inhibitor – Shiga toxin inhibition; Vero cells, Shiga toxin protein synthesis inhibition reporter; inhibition, % at 38.7 µM; 290,000 compounds, 9.2% hits; AID 2315; in the data active = inhibition mostly above about 28%, no sharp cut-off; inactive = mostly below about 43%; note: 0% is about no effect
HCMV inh – inhibitors of human cytomegalovirus | HFF cells, HCMV-luciferase reporter, 72 h; stronger effect = lower value | activity change, negative = inhibition, % at 57.5 µM | 410,000 compounds, 4.5% hits | AID 1259415; in the data active = activity change below about -60%; inconclusive = no clear call, values can overlap the other calls; inactive = above about -39%; note: % is set by controls: 0 for no effect and ±100 for the full control effect
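Two compound doses tested in HFFs infected with HCMV-luciferase, MOI 1 PFU/cell, 72 h at 37C. Lysate luminescence read with OneGlo; data normalized against buffer-only and 10uM Salinomycin inhibitor controls.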
Pf growth 48h – inhibits P. falciparum growth in the first generation, 48 h; P. falciparum luciferase growth in erythrocytes, 48 h; Potency, µM (highest dose often 28.7 µM), for inactives: top-dose activity change, negative = inhibition, usual class: inhibitors; 310,000 compounds, 5.9% hits; note: potency is the fitted concentration of half-maximal effect; % is set by controls: 0 for no effect and ±100 for the full control effect
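Erythrocytes infected with P. falciparum carrying an integrated firefly luciferase reporter (2% hematocrit, 0.1% parasitemia final) were exposed to compounds in RPMI 1640 with 0.5% Albumax at 37 C, 5% CO2. Growth inhibition was scored as reduced luminescence.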
Pf growth 96h – P. falciparum growth inhibition at 96 hours; 320,000 compounds, 6.9% hits; Potency, µM (top dose mostly 28.7 µM), without a hit: at the highest dose activity change, negative = inhibition, usual class: inhibitors; AID 504834; P. falciparum luciferase reporter growth, 96 h; note: potency is the fitted concentration of half-maximal effect; % is set by controls: 0 for no effect and ±100 for the full control effect
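Parasite growth measured via integrated firefly luciferase reporter in P. falciparum. Infected erythrocytes at 2% hematocrit, 0.05% parasitemia final were treated 96 hours at 37 C under 5% CO2, and luminescence was read.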
Cycloheximide cs – affects cycloheximide protein synthesis inhibition readout, counter-screen | cell reporter, cycloheximide protein synthesis inhibition counterscreen | max response, % | 300,000 compounds, 12% hits; in the data active = max response mostly above about 13%, no sharp cut-off; inactive = mostly below about 14%; note: read at 38.3 µM for the half of the compounds with a filed dose; 0% is about no effect
Active calls of the source: *; ? = inconclusive; . = no result shown; ! = not active in a repeat; [ ] = remark or other dose. Unless noted, calls come from the whole dose curve; as a rule, active = well fitted inhibition curve with a large enough effect; inconclusive = small, poorly fitted or top-dose-only effect, or another doubt; inactive = no such curve, though single readings can be large or run the other way.

SMILES | HCV inhibitor | Shiga inhibitor | HCMV inh | Pf growth 48h | Pf growth 96h | Cycloheximide cs
CN(Cc1ccccc1F)C(=O)CCNC(=O)c1ccc(C(C)(C)C)cc1 | -15% | . | 47 | -15% | -29% | .
Cc1ccc(-n2cnc3cc(C(=O)NC4CCCCCC4)ccc32)cc1Cl | . | . | -34 | . | . | .
CCCCC(=O)N1CCN(c2nc3ccc(OCC)cc3s2)CC1 | -1% | -2 | -18 | ? | 12µM* | 13
CC(Cc1ccsc1)NC(=O)CCc1nnc(COc2ccccc2)o1 (stereo unspecified) | 1% | 18 | -3 | 0% | 28% | 19*
COc1ccc(C2=NN(C(N)=S)C(c3ccccc3)C2)cc1 (stereo unspecified) | -26% | 51* | -24 | ? | 21% | 32*
O=C(NCCc1ccccn1)C1CCCN(S(=O)(=O)Cc2ccccc2)C1 (stereo unspecified) | 18% | -14 | 16 | . | 3.7µM* | -2
CN1CCN(CCCCOc2ccc(Br)cc2)CC1 | 4% | -4 | 19 | 25% | 2% | 1
CC(CNS(=O)(=O)c1ccc2c(c1)CC(=O)N2C)c1ccccc1 (stereo unspecified) | -7% | -7 | 7 | 9.3µM* | 10µM* | 2
CCOC(=O)c1c(NC(=O)CSc2ncnc3ccccc23)sc(C(C)=O)c1C | 11µM* | 8 | 1 | 4% | -23% | 5
O=C(Nc1ccc(Oc2ccccc2)cc1)c1csc([C@@H]2C[C@H](O)[C@@H](CO)O2)n1 | . | . | -91* | . | . | .
CCOC(=O)N1CCN(S(=O)(=O)c2ccc(C(=O)N(CCCN(C)C)c3nc4c(F)cc(F)cc4s3)cc2)CC1 | ? | . | -5 | 4% | 4% | .
CC(C)(C)c1cc(C(=S)N2CCCC2)cc(C(C)(C)C)c1O | ? | -3 | -32 | ? | 4.1µM* | -2
Cc1c(C(=O)N(C)c2ccccc2Cl)cnn1-c1ccccc1 | ? | 30* | -21 | 2% | -14% | 12*
COc1ccc(Cl)cc1NC(=O)C(C)OC(=O)c1ccc(NS(=O)(=O)c2ccc3[nH]c(=O)[nH]c3c2)cc1 (stereo unspecified) | -27% | -12 | 3 | -12% | ? | -3
Cc1ccc2nc(-c3ccc(NC(=O)CN4C(=O)c5ccccc5C4=O)cc3)sc2c1 | 15% | 108* | 144 | 233% | -23% | 75*
Cc1[nH]nc2c1C(c1cc(Br)cs1)C(C#N)=C(N)O2 (stereo unspecified) | ? | -11 | -98* | -10% | ? | -5
CC1CCCCN1Cc1c(O)ccc2c(=O)c(-c3ccccc3Cl)c(C(F)(F)F)oc12 (stereo unspecified) | . | . | 10 | . | . | .
COc1ccc(Nc2nc(-c3cccnc3)cs2)c(OC)c1 | ? | 38* | ? | ? | -10% | 37*
COC(=O)C1(O)CC(c2ccccc2)C(C(=O)c2ccccc2)N1c1ccc(Cl)cc1 (stereo unspecified) | . | . | -18 | . | . | .
OCCN1CCN(CC(O)COc2ccc3ccccc3c2)CC1 (stereo unspecified) | -11% | 16 | -13 | 12% | . | 4
CN(c1ccc(C(=O)Nc2ccccn2)cc1)S(=O)(=O)c1ccccc1 | 12% | 90* | -7 | 17% | ? | 32*
COc1ccccc1CNC(=O)C(C)c1ccc([N+](=O)[O-])cc1 (stereo unspecified) | -7% | 7 | -25 | ? | 12%[5.75 µM] | -1
COc1ccccc1-c1cc(C(F)(F)F)n2ncc(C(=O)N3CCc4ccccc4C3)c2n1 | 11µM* | -17 | -13 | 2.3µM* | ? | -2
O=C(CSc1nc2ccccc2c(=O)n1-c1ccc(F)c(Cl)c1)Nc1cccc(S(=O)(=O)N2CCOCC2)c1 | ? | 17 | ? | ? | 4.1µM* | -5
Cc1ccsc1/C=N/NC(=O)c1nnn(-c2nonc2N)c1-c1ccc2c(c1)OCO2 | 7% | -5 | 0 | 3.3µM* | 0.13µM* | -3
SMILES | HCV inhibitor | Shiga inhibitor | HCMV inh | Pf growth 48h | Pf growth 96h | Cycloheximide cs
O=c1[nH]c(Cc2ccc(Cl)cc2)nc2ccccc12 | 10% | 2 | -5 | 7% | 11% | -3
COc1cccc(/C=N/Nc2ccc([N+](=O)[O-])cc2)c1O | ? | 76* | 117 | 34% | 5% | 33*
COc1cccc(C2=NN(S(C)(=O)=O)C(c3cn(-c4ccccc4)nc3-c3cccs3)C2)c1 (stereo unspecified) | . | . | 30 | . | . | .
CCN(CC)CCCNc1cc(C)nc2cc(-c3cccs3)nn12 | ? | -9 | -22 | ? | -25% | -2
Cc1cc(C)nc(NC(=O)c2ccc(Br)cc2)n1 | 8% | -3 | 47 | . | 35% | 1
CC(C)OCCCn1c(-c2ccco2)nc2nc3ccccc3nc21 | 10% | 21 | -1 | ? | 3.3µM* | 13*
CSc1cccc(NC(=S)N2CCC(c3ccccc3)C2)c1 (stereo unspecified) | -29% | 50* | -82* | -3%[0.00184 µM] | 6% | 20*
O=C1c2oc3ccccc3c(=O)c2C(c2cccc(Br)c2)N1Cc1ccco1 (stereo unspecified) | 3% | -5 | -16 | 4% | 0.37µM* | 11
Cc1nn(Cc2ccccc2)c(C)c1NC(=O)CSc1nc2sc3c(c2c(=O)n1C)CCC3 | 22µM* | . | . | . | . | .
O=c1c2sc3ccccc3c2n(Cc2ccc(F)cc2Cl)c(=O)n1Cc1ccccc1 | . | . | 19 | . | . | .
Cc1cccc(-n2ncc3c(NC4CCCCC4)ncnc32)c1 | ? | 75* | 33 | 103% | -11% | 46*
COC(=O)c1ccc(COc2ccc(F)cc2)o1 | 19% | 53* | ? | 41% | ? | 28*
COc1ccc(NC(=O)CN(C)C(=O)Cn2c(=O)oc3ccccc32)cc1 | 9% | . | -17 | 5% | 6% | .
COc1cccc(NC(=O)CSc2nc3ccccc3nc2N2CCCC2)c1 | 10µM* | 57* | ? | ? | 1% | 37*
Cc1ccc(S(=O)(=O)N(C)/N=C/C=C/c2ccccc2)cc1 | 6% | 2 | -12 | 16% | 72% | 0
Cn1c(=O)c2cc(NC(=O)Nc3cccnc3)ccc2n1Cc1cccc(C(F)(F)F)c1 | . | . | 0 | . | . | .
COc1ccc(-n2c(Cc3cccn3C)nnc2SCC(=O)Nc2ccccc2)cc1 | 9% | -3 | -17 | 12µM* | ? | -2
COc1ccc2cc(C#N)c(=O)oc2c1 | . | -4 | . | . | . | -5
CCOC(=O)c1ccc(N(C(=O)c2cnccn2)C(C(=O)NC2CCCCC2)c2cn(C)nc2C)cc1 (stereo unspecified) | -4% | 4 | 4 | ? | ? | -2
OCCN1CCOCCN(CCO)CCOCC1 | -2% | -2 | -92* | 24% | 22% | -3
Cc1ccc(S(=O)(=O)c2nnn3c2nc(N2CCC(C)CC2)c2cc(Cl)ccc23)cc1C | . | . | 13 | . | . | .
COC1=CC(=O)C=C(OC)C1=O | -94% | . | 52 | . | . | .
COc1ccc(NC(=O)CSC2=C(C#N)C(c3ccco3)C3=C(CCCC3=O)N2)c(OC)c1 (stereo unspecified) | ? | -13 | 15 | . | . | 14
CCN(CC)c1nn2c(=O)c(C(=O)NCc3cccc(OC)c3OC)cnc2s1 | . | . | 35 | . | . | .
Cc1cc(C)n(-c2ccc(C(=O)N3CCN(S(=O)(=O)c4cccc(Br)c4)CC3)cc2)n1 | 7.9µM* | . | -64* | . | . | .
Cc1ccc2nc(CSc3nc(C)ccc3C#N)[nH]c2c1 | ? | 21 | 144 | . | -63% | 17*
O=C(COc1ccccc1F)Nc1ccc2nc(SCC(=O)N3CCCC3)sc2c1 | . | . | -63* | . | . | .
